According to the supplement of paper PMC11732987, “Enantioselective OTUD7B fragment discovery through chemoproteomics screening and high-throughput optimisation” (Communications Chemistry, 2025):

What was measured:
Assay in all cases: log2 ratio of Biotin-Ahx-Ub-VS probe labelling (fragment/DMSO); higher = less target engagement (more negative = stronger competition), active = hit call of the paper (q ≤ 0.05, log2 ratio ≤ -1)
Settings in all cases: compound concentration: 200 uM; treatment time: 3 h
[1] = biological target: USP34 (UniProt Q70CQ2)
Outline: (§1)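 The table lists average log2 ratios of fragment over vehicle, from an unpaired t-test on global-median-normalised Spectronaut label-free quantities. Proteins with ≥2 unique peptides were used. Samples were HEK293T lysate (495 µg) treated in triplicate with fragment at 200 µM or vehicle for 3 h, then with Biotin-Ahx-Ub-VS (0.5 µM final) for 1 h, with labelled DUBs NeutrAvidin-enriched and run by diaPASEF LC-MS/MS.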

[2] = biological target: T1, USP36 (UniProt Q9P275)
T1 sequence (whole entry): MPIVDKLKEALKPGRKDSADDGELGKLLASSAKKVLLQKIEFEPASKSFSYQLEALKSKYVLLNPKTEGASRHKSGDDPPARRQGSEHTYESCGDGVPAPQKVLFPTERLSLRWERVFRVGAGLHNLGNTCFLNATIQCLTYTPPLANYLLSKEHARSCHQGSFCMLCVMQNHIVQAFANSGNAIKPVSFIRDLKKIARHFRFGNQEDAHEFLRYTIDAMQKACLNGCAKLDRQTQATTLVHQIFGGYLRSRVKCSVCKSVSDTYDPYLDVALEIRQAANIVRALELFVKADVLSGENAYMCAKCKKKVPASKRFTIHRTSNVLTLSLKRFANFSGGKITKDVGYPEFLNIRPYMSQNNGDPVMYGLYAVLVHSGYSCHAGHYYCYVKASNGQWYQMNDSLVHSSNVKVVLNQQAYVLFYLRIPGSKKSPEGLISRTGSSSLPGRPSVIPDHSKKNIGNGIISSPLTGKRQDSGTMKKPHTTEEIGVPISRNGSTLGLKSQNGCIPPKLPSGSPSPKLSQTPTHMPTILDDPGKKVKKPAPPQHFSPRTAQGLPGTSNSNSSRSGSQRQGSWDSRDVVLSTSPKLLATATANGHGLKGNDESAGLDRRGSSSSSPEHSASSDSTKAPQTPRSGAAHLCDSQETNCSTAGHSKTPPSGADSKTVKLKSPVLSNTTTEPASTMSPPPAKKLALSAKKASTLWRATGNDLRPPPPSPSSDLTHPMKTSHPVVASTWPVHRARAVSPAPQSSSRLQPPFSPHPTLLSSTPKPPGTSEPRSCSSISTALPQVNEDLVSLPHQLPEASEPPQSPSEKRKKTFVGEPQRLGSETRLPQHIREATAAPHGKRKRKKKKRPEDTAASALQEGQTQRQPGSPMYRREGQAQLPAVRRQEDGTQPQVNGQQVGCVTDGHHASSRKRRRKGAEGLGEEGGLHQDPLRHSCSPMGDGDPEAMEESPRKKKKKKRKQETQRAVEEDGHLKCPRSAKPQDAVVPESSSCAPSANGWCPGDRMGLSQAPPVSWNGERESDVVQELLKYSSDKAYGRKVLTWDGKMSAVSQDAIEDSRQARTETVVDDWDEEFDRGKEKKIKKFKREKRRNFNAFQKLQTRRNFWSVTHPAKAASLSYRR
Outline: as §1

[3] = biological target: T2, USP38 (UniProt Q8NB14)
T2 sequence (whole entry): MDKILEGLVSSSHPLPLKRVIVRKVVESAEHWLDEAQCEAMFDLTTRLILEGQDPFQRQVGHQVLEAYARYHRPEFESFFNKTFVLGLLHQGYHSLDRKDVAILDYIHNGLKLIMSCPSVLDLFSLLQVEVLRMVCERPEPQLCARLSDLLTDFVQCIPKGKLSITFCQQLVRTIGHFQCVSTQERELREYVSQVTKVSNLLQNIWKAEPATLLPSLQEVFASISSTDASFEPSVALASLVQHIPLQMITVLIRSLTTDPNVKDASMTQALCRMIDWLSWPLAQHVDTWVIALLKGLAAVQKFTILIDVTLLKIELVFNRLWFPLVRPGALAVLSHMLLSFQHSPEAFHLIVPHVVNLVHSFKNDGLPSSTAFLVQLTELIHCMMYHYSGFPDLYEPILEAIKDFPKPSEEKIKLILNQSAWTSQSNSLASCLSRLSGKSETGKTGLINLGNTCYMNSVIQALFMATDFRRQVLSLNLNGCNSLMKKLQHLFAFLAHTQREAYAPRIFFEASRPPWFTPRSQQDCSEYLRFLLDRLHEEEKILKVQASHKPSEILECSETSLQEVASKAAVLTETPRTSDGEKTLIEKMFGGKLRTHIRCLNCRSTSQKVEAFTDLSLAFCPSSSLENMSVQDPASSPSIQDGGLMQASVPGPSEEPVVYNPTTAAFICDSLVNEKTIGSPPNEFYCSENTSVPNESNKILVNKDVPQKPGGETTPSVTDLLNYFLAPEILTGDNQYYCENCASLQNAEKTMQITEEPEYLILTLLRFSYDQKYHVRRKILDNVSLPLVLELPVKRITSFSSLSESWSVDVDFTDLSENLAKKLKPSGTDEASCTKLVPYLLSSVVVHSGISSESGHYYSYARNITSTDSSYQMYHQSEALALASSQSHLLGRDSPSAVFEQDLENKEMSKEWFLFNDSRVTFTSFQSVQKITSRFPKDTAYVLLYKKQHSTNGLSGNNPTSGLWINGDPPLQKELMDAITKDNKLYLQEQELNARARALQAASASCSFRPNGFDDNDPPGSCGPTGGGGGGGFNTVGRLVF
Outline: as §1

[4] = biological target: T3, USP39 (UniProt Q53GS9)
T3 sequence (whole entry): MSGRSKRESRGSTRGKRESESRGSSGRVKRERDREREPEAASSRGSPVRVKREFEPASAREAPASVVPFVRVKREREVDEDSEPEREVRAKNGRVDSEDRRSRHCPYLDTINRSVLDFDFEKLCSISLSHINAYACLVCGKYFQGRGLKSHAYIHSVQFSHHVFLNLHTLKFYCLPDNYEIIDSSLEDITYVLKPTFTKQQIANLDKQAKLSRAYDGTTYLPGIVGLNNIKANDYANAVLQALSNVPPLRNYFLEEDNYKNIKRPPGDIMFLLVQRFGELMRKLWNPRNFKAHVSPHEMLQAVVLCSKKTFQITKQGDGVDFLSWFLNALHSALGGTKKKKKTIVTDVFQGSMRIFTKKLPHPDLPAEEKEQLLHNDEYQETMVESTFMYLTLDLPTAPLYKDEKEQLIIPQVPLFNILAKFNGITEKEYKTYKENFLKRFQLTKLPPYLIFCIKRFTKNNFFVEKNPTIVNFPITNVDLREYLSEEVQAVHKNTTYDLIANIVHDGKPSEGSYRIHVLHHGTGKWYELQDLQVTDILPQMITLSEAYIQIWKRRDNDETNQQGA
Outline: as §1

[5] = biological target: T4, USP4 (UniProt Q13107)
T4 sequence (whole entry): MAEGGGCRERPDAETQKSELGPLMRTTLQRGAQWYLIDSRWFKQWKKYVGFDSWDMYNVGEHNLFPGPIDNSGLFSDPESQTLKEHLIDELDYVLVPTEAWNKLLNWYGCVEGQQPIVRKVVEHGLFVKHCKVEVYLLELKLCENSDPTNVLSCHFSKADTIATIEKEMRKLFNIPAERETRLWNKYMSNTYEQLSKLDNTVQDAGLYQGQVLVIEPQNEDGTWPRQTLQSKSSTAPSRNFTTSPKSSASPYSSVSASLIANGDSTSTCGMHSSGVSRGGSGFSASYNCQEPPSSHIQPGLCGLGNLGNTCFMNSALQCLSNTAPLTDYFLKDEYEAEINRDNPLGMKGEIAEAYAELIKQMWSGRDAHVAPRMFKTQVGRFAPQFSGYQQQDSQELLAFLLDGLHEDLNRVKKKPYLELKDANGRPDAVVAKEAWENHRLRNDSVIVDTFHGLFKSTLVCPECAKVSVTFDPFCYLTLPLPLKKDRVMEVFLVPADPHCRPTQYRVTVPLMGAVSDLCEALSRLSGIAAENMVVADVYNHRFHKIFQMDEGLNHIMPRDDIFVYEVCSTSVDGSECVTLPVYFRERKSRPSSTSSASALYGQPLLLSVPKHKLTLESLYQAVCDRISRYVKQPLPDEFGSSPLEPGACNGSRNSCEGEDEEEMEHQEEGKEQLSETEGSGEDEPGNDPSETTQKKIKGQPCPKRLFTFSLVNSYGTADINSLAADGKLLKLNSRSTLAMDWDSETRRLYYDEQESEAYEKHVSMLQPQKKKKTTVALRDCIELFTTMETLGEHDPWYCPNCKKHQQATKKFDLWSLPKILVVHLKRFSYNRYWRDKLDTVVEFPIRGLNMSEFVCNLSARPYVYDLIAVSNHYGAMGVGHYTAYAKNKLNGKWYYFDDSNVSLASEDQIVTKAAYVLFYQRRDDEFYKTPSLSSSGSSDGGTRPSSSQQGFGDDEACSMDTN
Outline: as §1

Measured: log2 ratio of Biotin-Ahx-Ub-VS probe labelling

Sequence of USP34 (Q70CQ2 whole entry, the tested form may be a part): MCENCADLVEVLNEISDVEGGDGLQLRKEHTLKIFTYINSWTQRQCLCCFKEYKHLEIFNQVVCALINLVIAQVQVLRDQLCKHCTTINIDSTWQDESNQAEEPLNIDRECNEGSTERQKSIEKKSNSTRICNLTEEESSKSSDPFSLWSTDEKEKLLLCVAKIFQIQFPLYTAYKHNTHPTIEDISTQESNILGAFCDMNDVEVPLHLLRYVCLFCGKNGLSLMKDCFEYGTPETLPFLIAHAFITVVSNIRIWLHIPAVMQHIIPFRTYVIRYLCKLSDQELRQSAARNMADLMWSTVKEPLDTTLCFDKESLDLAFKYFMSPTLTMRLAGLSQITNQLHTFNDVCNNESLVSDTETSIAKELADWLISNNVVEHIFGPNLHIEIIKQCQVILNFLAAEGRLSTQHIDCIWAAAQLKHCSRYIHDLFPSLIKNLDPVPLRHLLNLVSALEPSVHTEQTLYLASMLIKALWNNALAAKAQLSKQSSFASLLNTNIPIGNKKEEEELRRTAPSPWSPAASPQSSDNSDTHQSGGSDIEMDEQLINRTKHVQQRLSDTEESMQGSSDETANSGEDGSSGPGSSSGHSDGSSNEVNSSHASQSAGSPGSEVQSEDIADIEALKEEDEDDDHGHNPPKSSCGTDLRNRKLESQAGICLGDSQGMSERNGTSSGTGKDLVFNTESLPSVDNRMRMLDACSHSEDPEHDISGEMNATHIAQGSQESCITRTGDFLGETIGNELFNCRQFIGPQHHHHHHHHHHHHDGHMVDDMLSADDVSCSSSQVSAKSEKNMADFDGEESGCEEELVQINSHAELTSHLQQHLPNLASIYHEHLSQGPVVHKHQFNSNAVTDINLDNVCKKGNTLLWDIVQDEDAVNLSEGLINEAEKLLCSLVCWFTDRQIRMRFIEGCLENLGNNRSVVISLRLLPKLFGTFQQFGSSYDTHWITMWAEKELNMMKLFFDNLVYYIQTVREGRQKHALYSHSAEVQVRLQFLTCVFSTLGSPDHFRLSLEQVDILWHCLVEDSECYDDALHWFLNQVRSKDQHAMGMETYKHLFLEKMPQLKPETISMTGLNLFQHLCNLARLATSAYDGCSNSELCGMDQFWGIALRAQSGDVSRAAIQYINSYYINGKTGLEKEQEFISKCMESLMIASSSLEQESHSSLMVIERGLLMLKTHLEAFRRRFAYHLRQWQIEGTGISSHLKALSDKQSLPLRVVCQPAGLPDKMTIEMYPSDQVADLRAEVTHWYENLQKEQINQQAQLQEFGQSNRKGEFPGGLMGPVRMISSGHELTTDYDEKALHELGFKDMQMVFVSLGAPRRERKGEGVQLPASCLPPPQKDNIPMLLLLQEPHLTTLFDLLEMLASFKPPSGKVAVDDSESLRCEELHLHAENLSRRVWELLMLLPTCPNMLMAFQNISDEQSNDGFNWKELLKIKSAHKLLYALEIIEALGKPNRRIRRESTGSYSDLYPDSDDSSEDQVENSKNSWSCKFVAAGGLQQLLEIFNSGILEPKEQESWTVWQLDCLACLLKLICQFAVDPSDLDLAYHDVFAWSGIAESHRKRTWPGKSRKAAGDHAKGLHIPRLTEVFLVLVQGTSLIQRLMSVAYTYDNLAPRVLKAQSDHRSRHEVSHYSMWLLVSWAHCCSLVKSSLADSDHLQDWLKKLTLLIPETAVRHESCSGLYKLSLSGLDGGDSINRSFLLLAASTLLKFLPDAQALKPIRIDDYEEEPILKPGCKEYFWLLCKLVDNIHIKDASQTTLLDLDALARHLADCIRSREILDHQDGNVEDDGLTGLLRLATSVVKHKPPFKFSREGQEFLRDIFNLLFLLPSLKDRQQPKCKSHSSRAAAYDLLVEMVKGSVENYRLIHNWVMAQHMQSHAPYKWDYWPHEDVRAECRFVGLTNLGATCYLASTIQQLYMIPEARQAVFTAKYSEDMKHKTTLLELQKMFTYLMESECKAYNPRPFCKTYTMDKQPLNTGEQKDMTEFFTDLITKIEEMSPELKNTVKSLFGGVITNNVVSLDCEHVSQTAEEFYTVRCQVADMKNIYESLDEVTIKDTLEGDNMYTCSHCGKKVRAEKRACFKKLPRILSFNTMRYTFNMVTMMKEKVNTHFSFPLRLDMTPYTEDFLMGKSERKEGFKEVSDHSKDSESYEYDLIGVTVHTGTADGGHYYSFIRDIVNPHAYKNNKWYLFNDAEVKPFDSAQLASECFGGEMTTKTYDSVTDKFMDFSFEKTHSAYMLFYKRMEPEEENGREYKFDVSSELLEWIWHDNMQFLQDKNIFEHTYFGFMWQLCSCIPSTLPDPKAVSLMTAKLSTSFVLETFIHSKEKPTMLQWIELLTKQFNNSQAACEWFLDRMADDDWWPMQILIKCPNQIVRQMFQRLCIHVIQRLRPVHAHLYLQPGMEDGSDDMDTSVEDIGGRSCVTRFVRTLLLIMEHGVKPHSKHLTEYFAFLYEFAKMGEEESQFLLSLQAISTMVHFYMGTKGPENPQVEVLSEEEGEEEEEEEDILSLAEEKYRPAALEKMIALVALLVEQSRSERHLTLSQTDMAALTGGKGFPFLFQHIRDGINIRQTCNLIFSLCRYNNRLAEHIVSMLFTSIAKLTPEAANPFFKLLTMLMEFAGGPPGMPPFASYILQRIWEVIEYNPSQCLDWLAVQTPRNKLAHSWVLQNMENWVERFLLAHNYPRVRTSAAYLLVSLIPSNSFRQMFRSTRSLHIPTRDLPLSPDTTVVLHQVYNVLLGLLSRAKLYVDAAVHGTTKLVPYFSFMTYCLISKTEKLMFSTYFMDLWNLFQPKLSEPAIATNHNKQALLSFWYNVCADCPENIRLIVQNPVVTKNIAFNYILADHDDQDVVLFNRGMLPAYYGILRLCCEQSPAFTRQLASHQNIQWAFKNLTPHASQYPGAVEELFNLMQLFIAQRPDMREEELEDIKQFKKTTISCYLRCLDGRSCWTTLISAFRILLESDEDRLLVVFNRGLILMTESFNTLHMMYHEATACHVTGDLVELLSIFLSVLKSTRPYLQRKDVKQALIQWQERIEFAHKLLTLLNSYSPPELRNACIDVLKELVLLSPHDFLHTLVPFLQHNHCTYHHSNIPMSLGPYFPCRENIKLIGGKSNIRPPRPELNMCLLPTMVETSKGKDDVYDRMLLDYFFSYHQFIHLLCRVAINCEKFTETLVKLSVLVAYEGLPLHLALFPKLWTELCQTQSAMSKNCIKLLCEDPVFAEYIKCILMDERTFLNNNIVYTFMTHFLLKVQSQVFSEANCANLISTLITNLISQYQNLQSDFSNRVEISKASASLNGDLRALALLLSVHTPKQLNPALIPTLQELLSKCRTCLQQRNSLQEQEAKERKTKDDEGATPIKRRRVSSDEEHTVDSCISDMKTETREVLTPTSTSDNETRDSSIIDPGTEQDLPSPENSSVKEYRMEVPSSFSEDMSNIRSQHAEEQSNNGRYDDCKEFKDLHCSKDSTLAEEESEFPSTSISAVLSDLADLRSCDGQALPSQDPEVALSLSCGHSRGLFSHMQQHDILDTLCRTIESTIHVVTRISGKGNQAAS

Cc1cnc2[nH]cc(CCNC(=O)CCl)c2c1
inactive: [1] -0.162 | [2] -0.31 | [3] 0.0877 | [4] 0.144 | [5] -0.338
